Assay [1] concerns the target Neuropeptide Y receptor type 2 (Homo sapiens) (UniProt P49146). The assay can be described thus: NVS_GPCR_hNPY2: NovaScreen (NVS) G Protein-Coupled Receptor Assay for human Neuropeptide Receptor Y2 (NPY2) (AID 2283277). Summed up: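 Chemicals were first tested in duplicate at 25 uM, then actives in singleton concentration series to 50 uM. Tracer binding to SK-N-MC-derived protein measured cell-free after 1 h via filter scintillation; signal loss relative to DMSO.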

In assay [2] the target is D(1A) dopamine receptor (Homo sapiens) (UniProt P21728). The assay can be described thus: NVS_GPCR_hDRD1: NovaScreen (NVS) G Protein-Coupled Receptor Assay for human Dopamine Receptor D1 (DRD1) (AID 2283269). Summed up:
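Extracted HEK293 DRD1 is incubated 1 h with compound and a tritiated or iodinated radioligand, then filtered and counted. Screening runs 25 uM in duplicate with on-plate positive and negative controls.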

Assay [3] deals with human Muscarinic, M4 Receptor, CHRM4 (gene 1132) (UniProt P08173). The assay can be described thus: NVS_GPCR_hM4: NovaScreen (NVS) G Protein-Coupled Receptor Assay for human Muscarinic, M4 Receptor (AID 2283274). Summed up: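 Filter-based scintillation counting of radioligand bound to CHO-expressed human M4 preparations after 1 h; loss of signal fitted versus DMSO. Initial duplicate testing at 25 uM, concentration-response follow-up for actives.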
human Muscarinic, M4 Receptor, CHRM4 (gene 1132), sequence (P08173 whole entry, looked up): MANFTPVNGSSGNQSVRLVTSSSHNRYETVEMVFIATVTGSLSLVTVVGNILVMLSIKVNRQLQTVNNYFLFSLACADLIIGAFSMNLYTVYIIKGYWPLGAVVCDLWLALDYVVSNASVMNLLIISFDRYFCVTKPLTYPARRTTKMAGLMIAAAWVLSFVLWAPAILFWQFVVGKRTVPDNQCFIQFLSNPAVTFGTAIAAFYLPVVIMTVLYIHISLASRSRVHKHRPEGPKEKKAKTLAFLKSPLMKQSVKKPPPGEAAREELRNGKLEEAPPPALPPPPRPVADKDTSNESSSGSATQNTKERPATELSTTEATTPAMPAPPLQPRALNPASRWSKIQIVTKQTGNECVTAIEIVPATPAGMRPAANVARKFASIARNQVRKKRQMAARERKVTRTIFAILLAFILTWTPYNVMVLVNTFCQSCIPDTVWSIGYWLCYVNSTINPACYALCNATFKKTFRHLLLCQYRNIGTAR

Assay [4] addresses Muscarinic acetylcholine receptor M5 (Homo sapiens) (UniProt P08912). The assay can be described thus: NVS_GPCR_hM5: NovaScreen (NVS) G Protein-Coupled Receptor Assay for human Muscarinic, M5 Receptor (AID 2283275). Summed up: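 Chemicals passing a primary duplicate screen at 25 uM were run as singleton concentration series, maximum 50 uM. Displacement of a specific radioligand from CHO-extracted receptor was read by filter scintillation after 1 h, relative to DMSO.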

Assay [5] concerns the target human Neuropeptide Receptor Y1 (NPY1), NPY1R (gene 4886) (UniProt P25929). The assay can be described thus: NVS_GPCR_hNPY1: NovaScreen (NVS) G Protein-Coupled Receptor Assay for human Neuropeptide Receptor Y1 (NPY1) (AID 2283276). In outline: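 Displacement of specific radioligand from NPY1 receptor of SK-N-MC origin, read by filtration and scintillation after 1 h. Compounds first tested at 25 uM in duplicate, then actives in concentration series; signal loss relative to DMSO.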

Assay [6] has as its target human Neurokinin, NK2 Receptor, TACR2 (gene 6865) (UniProt P21452). Put plainly: NVS_GPCR_hNK2: NovaScreen (NVS) G Protein-Coupled Receptor Assay for human Neurokinin, NK2 Receptor (AID 2283278).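 Note: actives reduce bound radioligand signal relative to DMSO baseline.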 Summed up:
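Test chemicals displace a radioligand from receptor prepared from CHO cells in a cell-free format, read after 4 hours by scintillation counting on filters. Screening starts at 25 uM in duplicate, and active chemicals then go to concentration series.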

The target in assay [7] is human Neurotensin Receptor (NTS), NTSR1 (gene 4923) (UniProt P30989). The assay can be described thus: NVS_GPCR_hNTS: NovaScreen (NVS) G Protein-Coupled Receptor Assay for human Neurotensin Receptor (NTS) (AID 2283279). In outline: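 Compounds competed with a radiolabelled ligand for binding to CHO-derived human neurotensin receptor; bound signal counted after filtration, 1 h. Screened first at a single concentration of 25 uM in duplicate, then concentration series to 50 uM maximum for actives.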
human Neurotensin Receptor (NTS), NTSR1 (gene 4923), sequence (P30989 whole entry, looked up): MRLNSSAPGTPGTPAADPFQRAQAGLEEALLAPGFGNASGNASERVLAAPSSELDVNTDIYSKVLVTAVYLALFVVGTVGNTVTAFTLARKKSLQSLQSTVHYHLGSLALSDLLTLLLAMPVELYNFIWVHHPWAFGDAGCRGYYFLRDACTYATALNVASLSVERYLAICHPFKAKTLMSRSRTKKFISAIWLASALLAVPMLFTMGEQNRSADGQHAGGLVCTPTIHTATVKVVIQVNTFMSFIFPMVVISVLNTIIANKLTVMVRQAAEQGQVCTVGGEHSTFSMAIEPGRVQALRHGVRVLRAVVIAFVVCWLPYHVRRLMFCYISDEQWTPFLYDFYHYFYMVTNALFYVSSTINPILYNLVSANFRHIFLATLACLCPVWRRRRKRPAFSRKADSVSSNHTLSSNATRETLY

For assay [8], the target named is human Opioid Receptor Delta 1 (Opiate D1), OPRD1 (gene 4985) (UniProt P41143). The assay can be described thus: NVS_GPCR_hOpiate_D1: NovaScreen (NVS) G Protein-Coupled Receptor Assay for human Opioid Receptor Delta 1 (Opiate D1) (AID 2283280). In outline: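 Membrane preparations from CHO cells bearing the human receptor were incubated 1 h with test chemical, and bound radioligand was counted after filtration. Actives from 25 uM duplicate screening were retested in concentration-response.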
human Opioid Receptor Delta 1 (Opiate D1), OPRD1 (gene 4985), sequence (P41143 whole entry, looked up): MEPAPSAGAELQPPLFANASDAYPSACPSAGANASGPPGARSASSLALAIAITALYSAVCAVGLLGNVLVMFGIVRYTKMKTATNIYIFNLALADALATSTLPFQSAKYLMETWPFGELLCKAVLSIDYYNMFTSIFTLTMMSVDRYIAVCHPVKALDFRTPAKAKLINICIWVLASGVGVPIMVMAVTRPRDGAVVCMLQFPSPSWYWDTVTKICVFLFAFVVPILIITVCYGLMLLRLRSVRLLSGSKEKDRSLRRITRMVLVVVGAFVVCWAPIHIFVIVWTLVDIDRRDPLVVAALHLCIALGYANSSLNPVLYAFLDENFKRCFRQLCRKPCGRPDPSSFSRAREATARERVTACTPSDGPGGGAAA

For assay [9], the target named is human Orphanin, Opioid Related Nociceptin Receptor 1 (ORL1), OPRL1 (gene 4987) (UniProt P41146). Put plainly: NVS_GPCR_hORL1: NovaScreen (NVS) G Protein-Coupled Receptor Assay for human Orphanin, Opioid Related Nociceptin Receptor 1 (ORL1) (AID 2283283). Summed up: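 Cell-free binding using HEK293-derived receptor protein: radioligand displacement measured by filter scintillation 1 hour after dosing. Primary testing at 25 uM in duplicate, followed by singleton concentration series up to 50 uM; DMSO served as negative control.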
human Orphanin, Opioid Related Nociceptin Receptor 1 (ORL1), OPRL1 (gene 4987), sequence (P41146 whole entry, looked up): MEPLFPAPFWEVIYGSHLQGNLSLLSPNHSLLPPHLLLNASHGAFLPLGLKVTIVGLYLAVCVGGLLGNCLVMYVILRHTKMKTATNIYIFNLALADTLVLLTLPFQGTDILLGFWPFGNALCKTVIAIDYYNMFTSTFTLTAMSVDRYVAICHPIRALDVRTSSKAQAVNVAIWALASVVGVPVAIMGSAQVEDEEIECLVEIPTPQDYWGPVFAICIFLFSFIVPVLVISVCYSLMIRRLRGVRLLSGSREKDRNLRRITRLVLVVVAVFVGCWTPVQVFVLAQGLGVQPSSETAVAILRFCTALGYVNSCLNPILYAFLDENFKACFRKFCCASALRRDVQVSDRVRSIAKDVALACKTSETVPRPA

Assay [10] addresses mouse Cholecystokinin, CCK1 Receptor (CCKA), Cckar (gene 12425) (UniProt O08786). The assay can be described thus: NVS_GPCR_mCCKAPeripheral: NovaScreen (NVS) G Protein-Coupled Receptor Assay for mouse Cholecystokinin, CCK1 Receptor (CCKA) (AID 2283285). Summed up:
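Chemicals were first screened in duplicate at 25 uM, with those meeting threshold (e.g., 30% inhibition) retested in singleton concentration series to 50 uM maximum. Binding of radioligand to mouse pancreatic membranes was read after 2 h by filtration and scintillation counting.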

In assay [11] the test system is rabbit Platelet Activating Factor Receptor (PAF), gene 100354046. The assay can be described thus: NVS_GPCR_rabPAF: NovaScreen (NVS) G Protein-Coupled Receptor Assay for rabbit Platelet Activating Factor Receptor (PAF) (AID 2283287). Summed up: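 Rabbit platelet membrane preparation; radioligand displacement read by filter-based scintillation counting 1 h after dosing, loss of signal versus DMSO. Primary screen in duplicate at 25 uM, actives followed up in concentration series.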

The target of assay [12] is Muscarinic acetylcholine receptor M3 (Homo sapiens) (UniProt P20309). The assay can be described thus: NVS_GPCR_hM3: NovaScreen (NVS) G Protein-Coupled Receptor Assay for human Muscarinic, M3 Receptor (AID 2283272). In outline:
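Radioligand displacement binding on human M3 receptor in CHO-derived membranes, 1 h incubation, filter-based scintillation counting. Primary screen in duplicate at 25 uM; actives followed up in concentration series; loss of signal versus DMSO.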

In assay [13] the target is Muscarinic acetylcholine receptor M2 (Homo sapiens) (UniProt P08172). The assay can be described thus: NVS_GPCR_hM2: NovaScreen (NVS) G Protein-Coupled Receptor Assay for human Muscarinic, M2 Receptor (AID 2283273). In outline: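 CHO-expressed human M2 receptor preparation, competitive displacement of a radioligand read by filter-based scintillation counting after 1 h. Single 25 uM duplicate screen, then concentration-response follow-up of actives; DMSO baseline.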

Where “and” joins values, the source holds several entries; their conditions need not be identical. Equal entries are not always repeated. Inconclusive results are not listed. Calls of active or inactive are those of the source. Rule for the calls: active = hit-call score of the fitted dose curve at least 0.9, where 1 is the maximum; inconclusive = response in the unintended direction; inactive = score below 0.9.

D(1A) dopamine receptor (Homo sapiens), sequence (P21728 whole entry, looked up): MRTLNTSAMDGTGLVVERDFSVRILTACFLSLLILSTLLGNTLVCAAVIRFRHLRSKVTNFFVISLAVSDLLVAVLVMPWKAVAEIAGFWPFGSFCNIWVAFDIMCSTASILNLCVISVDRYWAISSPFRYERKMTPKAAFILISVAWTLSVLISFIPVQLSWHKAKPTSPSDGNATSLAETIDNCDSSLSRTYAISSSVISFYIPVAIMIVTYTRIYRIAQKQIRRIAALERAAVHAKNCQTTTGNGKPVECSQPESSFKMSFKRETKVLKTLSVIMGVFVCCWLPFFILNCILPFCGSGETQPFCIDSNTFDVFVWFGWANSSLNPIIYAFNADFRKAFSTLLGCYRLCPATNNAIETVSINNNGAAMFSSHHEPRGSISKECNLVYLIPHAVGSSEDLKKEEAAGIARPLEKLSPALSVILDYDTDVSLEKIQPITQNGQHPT
Muscarinic acetylcholine receptor M3 (Homo sapiens), sequence (P20309 whole entry, looked up): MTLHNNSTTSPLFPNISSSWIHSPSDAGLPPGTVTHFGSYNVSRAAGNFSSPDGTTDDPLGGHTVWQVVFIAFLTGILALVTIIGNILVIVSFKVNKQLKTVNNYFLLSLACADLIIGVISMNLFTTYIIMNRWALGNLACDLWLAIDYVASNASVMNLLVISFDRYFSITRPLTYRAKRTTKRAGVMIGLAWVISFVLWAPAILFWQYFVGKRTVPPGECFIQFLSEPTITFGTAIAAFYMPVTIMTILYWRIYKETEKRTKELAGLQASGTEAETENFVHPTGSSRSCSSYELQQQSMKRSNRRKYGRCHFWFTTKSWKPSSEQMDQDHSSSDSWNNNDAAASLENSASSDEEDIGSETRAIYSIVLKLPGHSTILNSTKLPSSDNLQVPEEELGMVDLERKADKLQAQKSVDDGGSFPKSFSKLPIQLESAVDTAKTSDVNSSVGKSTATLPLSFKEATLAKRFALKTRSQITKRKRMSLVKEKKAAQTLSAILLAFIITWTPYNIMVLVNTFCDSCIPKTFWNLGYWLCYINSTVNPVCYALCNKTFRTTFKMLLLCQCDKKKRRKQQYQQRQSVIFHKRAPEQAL
Muscarinic acetylcholine receptor M5 (Homo sapiens), sequence (P08912 whole entry, looked up): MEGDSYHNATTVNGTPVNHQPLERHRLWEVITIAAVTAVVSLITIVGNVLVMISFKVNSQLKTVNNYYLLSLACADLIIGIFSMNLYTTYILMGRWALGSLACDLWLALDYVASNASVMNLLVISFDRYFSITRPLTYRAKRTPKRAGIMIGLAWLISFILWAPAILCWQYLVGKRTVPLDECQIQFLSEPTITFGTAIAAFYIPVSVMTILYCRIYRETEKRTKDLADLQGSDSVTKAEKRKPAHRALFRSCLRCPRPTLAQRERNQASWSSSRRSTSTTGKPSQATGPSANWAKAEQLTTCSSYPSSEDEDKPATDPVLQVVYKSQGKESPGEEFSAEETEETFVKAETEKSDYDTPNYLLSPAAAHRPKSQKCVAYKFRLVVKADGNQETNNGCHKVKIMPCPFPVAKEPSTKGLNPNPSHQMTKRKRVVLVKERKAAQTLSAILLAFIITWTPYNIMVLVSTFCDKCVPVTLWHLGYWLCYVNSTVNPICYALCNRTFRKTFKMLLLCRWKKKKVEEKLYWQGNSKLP
human Neuropeptide Receptor Y1 (NPY1), NPY1R (gene 4886), sequence (P25929 whole entry, looked up): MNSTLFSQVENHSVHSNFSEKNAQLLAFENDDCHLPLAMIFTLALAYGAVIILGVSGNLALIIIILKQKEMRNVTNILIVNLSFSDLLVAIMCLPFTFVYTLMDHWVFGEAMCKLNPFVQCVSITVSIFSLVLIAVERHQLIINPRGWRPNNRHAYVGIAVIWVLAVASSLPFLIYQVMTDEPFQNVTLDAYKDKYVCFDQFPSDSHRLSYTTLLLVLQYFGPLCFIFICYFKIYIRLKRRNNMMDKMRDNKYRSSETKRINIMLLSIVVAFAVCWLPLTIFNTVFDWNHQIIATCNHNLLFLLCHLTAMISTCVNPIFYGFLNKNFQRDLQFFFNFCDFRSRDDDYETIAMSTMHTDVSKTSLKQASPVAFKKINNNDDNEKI
Neuropeptide Y receptor type 2 (Homo sapiens), sequence (P49146 whole entry, looked up): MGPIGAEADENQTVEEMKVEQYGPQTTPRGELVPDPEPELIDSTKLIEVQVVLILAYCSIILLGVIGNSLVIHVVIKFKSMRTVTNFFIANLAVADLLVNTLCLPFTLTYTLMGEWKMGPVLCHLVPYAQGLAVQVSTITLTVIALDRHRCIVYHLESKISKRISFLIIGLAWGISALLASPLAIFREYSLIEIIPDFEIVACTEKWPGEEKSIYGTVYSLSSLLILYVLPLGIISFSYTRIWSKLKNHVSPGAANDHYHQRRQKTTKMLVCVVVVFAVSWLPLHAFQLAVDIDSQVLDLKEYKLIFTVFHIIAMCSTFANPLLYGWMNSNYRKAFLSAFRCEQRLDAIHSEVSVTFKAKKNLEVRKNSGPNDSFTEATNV
mouse Cholecystokinin, CCK1 Receptor (CCKA), Cckar (gene 12425), sequence (O08786 whole entry, looked up): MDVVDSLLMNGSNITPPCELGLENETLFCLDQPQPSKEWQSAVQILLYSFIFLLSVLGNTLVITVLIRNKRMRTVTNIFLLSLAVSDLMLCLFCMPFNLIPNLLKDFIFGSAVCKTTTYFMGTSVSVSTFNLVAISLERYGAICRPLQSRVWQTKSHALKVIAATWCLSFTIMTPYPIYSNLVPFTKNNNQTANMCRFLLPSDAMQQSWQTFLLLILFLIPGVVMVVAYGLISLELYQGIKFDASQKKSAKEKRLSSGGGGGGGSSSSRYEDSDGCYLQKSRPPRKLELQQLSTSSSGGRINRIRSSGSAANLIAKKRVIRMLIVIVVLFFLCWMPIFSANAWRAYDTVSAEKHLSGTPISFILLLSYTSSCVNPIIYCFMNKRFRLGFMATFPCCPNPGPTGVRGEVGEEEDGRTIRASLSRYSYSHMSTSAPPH
human Neurokinin, NK2 Receptor, TACR2 (gene 6865), sequence (P21452 whole entry, looked up): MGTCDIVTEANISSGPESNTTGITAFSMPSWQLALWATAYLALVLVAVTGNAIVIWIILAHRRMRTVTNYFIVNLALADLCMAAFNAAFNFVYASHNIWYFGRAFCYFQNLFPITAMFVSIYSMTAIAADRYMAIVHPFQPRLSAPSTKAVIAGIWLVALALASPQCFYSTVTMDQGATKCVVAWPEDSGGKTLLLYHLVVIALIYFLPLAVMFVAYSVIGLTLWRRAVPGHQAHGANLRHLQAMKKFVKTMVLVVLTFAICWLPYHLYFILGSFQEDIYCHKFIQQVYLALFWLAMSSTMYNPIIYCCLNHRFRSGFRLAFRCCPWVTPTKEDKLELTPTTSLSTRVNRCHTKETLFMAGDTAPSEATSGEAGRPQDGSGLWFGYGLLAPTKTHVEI

On to `O=C1CCCCC1`, for which the molecule was called inactive in [1].

By AC50 is commonly meant the concentration giving half of the maximal activity seen. Take `CCN(CC)CCOc1ccc(C(=C(Cl)c2ccccc2)c2ccccc2)cc1`: the AC50 in [2] was 2.28 µM (active); in assay [3], 4.2 µM (active); in assay [4], 2.53 µM (active); in [5], 31.8 µM (active); in [6] it was 9.71 µM (active); in [8] it was 9.7 µM (active). In addition, the AC50 is 28.9 µM (active) and 7.41 µM (active) and 31.3 µM (active) in assay [9]; 21.4 µM (active) in assay [10]; 4.76 µM (active) in assay [11]. In addition, the molecule was classed as inactive in assay [7].

Take `CCc1nc(N)nc(N)c1-c1ccc(Cl)cc1`: the AC50 in assay [2] was 4.73 µM (active); in [13] it was 13.9 µM (active). In addition, the outcome in [12] and in [3] was inactive.

These data come from PubChem BioAssay (EPA / NIEHS).
